# High-throughput results: PubChem, several laboratories
# This is a sample that favours compounds with a hit; in the whole collection about 4.2% have one here.
# AHR act = activates the human aryl hydrocarbon receptor | activation, % at 5 µM | AID 2796 | AHR-responsive luciferase reporter cells, luminescence | 320,000 tested, 2.5% active | P35869; in the data active = activation above about 47%
# Target sequence (P35869 whole entry, looked up): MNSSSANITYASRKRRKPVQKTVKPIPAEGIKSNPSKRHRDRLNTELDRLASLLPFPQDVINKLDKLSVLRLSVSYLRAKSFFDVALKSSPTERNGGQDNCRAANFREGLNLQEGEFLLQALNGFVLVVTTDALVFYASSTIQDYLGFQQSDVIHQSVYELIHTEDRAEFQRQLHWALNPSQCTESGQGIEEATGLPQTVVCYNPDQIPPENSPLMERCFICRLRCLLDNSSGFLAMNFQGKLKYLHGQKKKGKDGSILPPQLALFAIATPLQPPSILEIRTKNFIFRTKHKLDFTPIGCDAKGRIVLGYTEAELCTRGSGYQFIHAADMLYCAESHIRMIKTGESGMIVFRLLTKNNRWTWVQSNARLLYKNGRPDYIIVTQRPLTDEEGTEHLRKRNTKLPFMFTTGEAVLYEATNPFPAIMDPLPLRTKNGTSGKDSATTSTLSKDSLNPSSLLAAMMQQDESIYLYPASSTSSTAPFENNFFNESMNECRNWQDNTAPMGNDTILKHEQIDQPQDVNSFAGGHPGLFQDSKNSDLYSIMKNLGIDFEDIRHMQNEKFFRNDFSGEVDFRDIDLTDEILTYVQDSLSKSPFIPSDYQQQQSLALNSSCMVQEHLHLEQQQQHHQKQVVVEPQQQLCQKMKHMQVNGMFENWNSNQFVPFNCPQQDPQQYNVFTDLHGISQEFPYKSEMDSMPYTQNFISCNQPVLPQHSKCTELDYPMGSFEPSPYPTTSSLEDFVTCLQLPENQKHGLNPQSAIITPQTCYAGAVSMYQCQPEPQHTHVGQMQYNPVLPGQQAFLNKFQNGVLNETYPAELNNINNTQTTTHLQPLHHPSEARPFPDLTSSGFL
# esBAF inh = SWI/SNF esBAF complex inhibition; mouse ES cells, Bmi1-luciferase knock-in reporter, 24 h; 100% = twice the neutral-well signal; reporter increase, % at 12.5 µM; 350,000 tested, 2% active; AID 602393; in the data active = activation above about 40%; inconclusive = no clear call, values can overlap the other calls;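 also: a rise in the Bmi1 reporter signal indicates esBAF inhibition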
# GAA850 FXN act = frataxin GAA850 promoter activation. HEK293 lucGAA850 FXN promoter luciferase reporter, 24 h; percent of 10 µM SAHA response. activation, % at 6 µM. 360,000 tested, 0.56% active;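 active = activation above the average of all compounds screened plus 3 SD, cutoff fixed separately per campaign, cut at about 7.5% in these data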
# MITF act = increases MITF-driven TRPM1 promoter luciferase signal; SK-MEL-5 TRPM1-promoter luciferase, 24 h; % of positive control, neutral wells = 0; activation, % at 12.5 µM; 300,000 tested, 0.75% active; AID 588334;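 active = mean activation of at least 80% with every replicate also reaching 80%; inconclusive = mean reaches 80% but some replicate falls short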
# Wnt bcat act = Wnt/beta-catenin pathway activation; AID 743398; 300,000 tested, 1.2% active; Wnt/beta-catenin reporter cell assay, activator, plate reader; activation, % at 9.35 µM; in the data active = activation above about 30%, passing the limit was not always enough; inconclusive = no clear call, values can overlap the other calls
# Hits are given with their value; n = inactive; u = inconclusive; x = no result shown.
SMILES,AHR act,esBAF inh,GAA850 FXN act,MITF act,Wnt bcat act
C[C@H](CO)N1C[C@H](C)[C@H](CN(C)C(=O)Nc2ccccc2)Oc2ccc(NC(=O)Cc3ccccc3)cc2C1=O,x,n,x,x,x
CN(C)C(=O)C[C@H]1C[C@H]2c3cc(NC(=O)C4CCOCC4)ccc3O[C@H]2[C@@H](CO)O1,x,n,x,x,x
C=CCNC(=O)C1CC(=O)N(c2ccc(OCC(=O)Nc3ccc(C)cc3)cc2)C1 (configuration not stated),n,n,n,n,x
CC1=NN(c2ccc(C(F)(F)F)cn2)C(=O)C1,51,n,n,n,n
Cc1ccccc1-c1nc2ccccc2[nH]1,n,57.7,n,n,x
Oc1ccc(-c2csc(Nc3ccc4c(c3)OCO4)n2)c(O)c1,x,n,n,n,46
Cc1cccc(NC(=O)c2ccoc2C)n1,n,45,n,n,x
C[C@@H]1CN([C@H](C)CO)C(=O)c2cc(-c3ccncc3)cnc2O[C@H]1CN(C)C(=O)Nc1ccc2c(c1)OCO2,x,n,x,x,x
COc1ccc(-n2nc3ccccc3n2)cc1,n,n,n,n,n
Cn1cc(CNC(=O)c2cc(COc3ccc4c(c3)CCCC4)on2)cn1,n,n,n,n,n
Cc1cc(/C=C(\C#N)C(=O)Nc2ccccc2F)c(C)[nH]1,66,n,n,106,n
NC(=O)C1CCN(c2nc(-c3ccccc3Br)cs2)CC1,64.5,x,x,x,38.4
CC(=O)c1c(C)[nH]c(C(=O)Nc2ccc(Cl)cc2F)c1C,n,n,n,n,n
Oc1ccc(-c2nnc(SCc3ccccc3)o2)cc1,n,49,n,114,n
NC(=O)C1CCN(c2nc(-c3ccc(F)cc3)cs2)CC1,n,n,n,n,n
Cn1cncc1C#Cc1c(C=O)[nH]c2ccccc12,68.2,n,n,n,n
C[C@@H]1CN([C@H](C)CO)C(=O)Cc2cc(NS(=O)(=O)c3ccccc3)ccc2O[C@H]1CN(C)C(=O)Nc1cccc2ccccc12,x,n,x,x,x
Oc1ccccc1-c1csc(-c2ccccc2)n1,69.1,76.8,n,n,n
C=CCc1c(C)nc(SC)nc1Nc1ccc(C(=O)O)cc1,n,n,n,n,x
COc1ccc(-c2ccc3ccccc3n2)cc1,n,x,n,n,n
CCOC(=O)C1=C(COC(=O)c2cccc(N(C)C)c2)NC(=O)NC1C (configuration not stated),n,60,n,n,38
Cc1cc(C(=O)N/N=C/c2ccc([N+](=O)[O-])s2)n[nH]1,n,x,n,x,n
CC1CC1C(=O)Nc1nc2ccc(Cl)cc2s1 (configuration not stated),67,x,n,n,54
C[C@@H]1CCCCO[C@@H](CN(C)S(=O)(=O)c2cn(C)cn2)[C@@H](C)CN([C@H](C)CO)C(=O)c2cc(NS(C)(=O)=O)ccc2O1,x,n,x,x,x
Cc1ccccc1OCCSc1nnc(-c2cccnc2)n1N,54,x,n,n,n
SMILES,AHR act,esBAF inh,GAA850 FXN act,MITF act,Wnt bcat act
Cc1ccc(S(=O)(=O)N(C)C[C@H]2Oc3c(NS(=O)(=O)c4ccccc4)cccc3C(=O)N([C@H](C)CO)C[C@@H]2C)cc1,x,n,x,x,x
O=C(CN1CCOCC1)N1CC[C@@H]2[C@H](CO)Nc3ccc(-c4ccccc4F)cc3[C@@H]21,x,42,x,x,x
CC[C@]12c3[nH]c4ccc(Cl)cc4c3CCN1C(=O)[C@@H](CC(=O)NCC13CC4CC(CC(C4)C1)C3)C[C@@H]2C(=O)N1CCN(C(=O)C2CC2)CC1,x,n,n,n,n
Cc1ccc(S(=O)(=O)NCC[C@@H]2CC[C@@H](NC(=O)c3ccccn3)[C@H](CO)O2)cc1,x,n,x,x,x
O=C(NCCc1ccccc1)c1cccc([N+](=O)[O-])c1,n,56,n,94,x
CCC(=O)N(C)C[C@H]1Oc2cc(-c3cccc(OC)c3)ccc2S(=O)(=O)N([C@H](C)CO)C[C@H]1C,x,n,x,x,x
O=C(NC1CCCCC1)N[C@H]1CC[C@H](CCNS(=O)(=O)c2ccccc2)O[C@H]1CO,x,n,x,x,x
O=S(=O)(Nc1cccc(-c2ccc(N3CCCCCC3)nn2)c1)c1cccc(F)c1,n,66,n,98,n
CC(C)c1cn(CC[C@@H]2CC[C@H](NS(=O)(=O)c3ccccc3)[C@H](CO)O2)nn1,x,n,x,x,x
COCc1nc2ccccc2n1Cc1ccc(Br)cc1,n,50,n,n,x
Cc1nn(-c2ccc(N3CCCCC3)nn2)c(C)c1CCC(=O)Nc1ccccc1F,n,n,n,n,n
COc1ccc(NC(=O)Nc2ccc3c(c2)C(=O)N([C@@H](C)CO)C[C@H](C)[C@H](CN(C)Cc2ccc(C(=O)O)cc2)OCCCC[C@H](C)O3)cc1,x,n,x,x,x
Cc1ccc2c(c1)COc1c3ccc(C(=O)NCCO)cc3nn1-2,n,61.9,n,102.4,51.6
CCOc1cc(/C=N/NC(=O)c2cc(C)[nH]n2)ccc1OC(=O)c1ccc([N+](=O)[O-])cc1,n,x,x,x,x
COc1ccc2cc(C(N)=O)c(=Nc3ccccc3)oc2c1,n,x,n,102,u
Cc1nc2ccc(NC(=O)c3ccc(=O)[nH]c3)cc2s1,n,n,n,n,n
CCN1c2ccccc2NC2C1C(C(C)=O)C(=O)N2c1ccc(Cl)cc1 (configuration not stated),83,n,n,n,n
CN1CCN(C(=O)CNc2ccc(C(F)(F)F)cc2[N+](=O)[O-])CC1,n,x,n,n,n
O=C(CN1C(=O)c2ccccc2C1=O)c1ccccc1,n,x,n,n,x
C[C@@H]1CN([C@@H](C)CO)S(=O)(=O)c2ccc(C#C[C@@H](C)O)cc2O[C@H]1CN(C)Cc1ccccn1,x,n,x,x,x
CC(C)(C)c1ccc(C(=O)N/C(=C\c2cccc([N+](=O)[O-])c2)C(=O)Nc2cccc(C(=O)O)c2)cc1,67,n,n,n,n
CC(C)NC(=O)CNc1ccc(C(F)(F)F)cc1[N+](=O)[O-],52,x,n,n,n
O=c1cc(-c2ccccc2)[nH]c2ccc(F)cc12,58.5,n,n,n,n
CCCc1ccc2oc(C(=O)N3CCC(COC)C3)c(C)c2c1 (configuration not stated),n,54,n,103,n
CCOc1nc(C)ccc1-c1noc(-c2ccccn2)n1,n,n,n,n,x
SMILES,AHR act,esBAF inh,GAA850 FXN act,MITF act,Wnt bcat act
CO[C@@H]1CN(C)C(=O)c2cc(NC(=O)c3ccc(F)cc3)ccc2OC[C@@H](C)N(C(=O)CC2CC2)C[C@@H]1C,x,n,x,x,x
CC(=O)Nc1cccc(NC(=O)CCCC(=O)O)c1,n,n,n,n,40
O=C(/C=C/Nc1ccccc1Oc1ccccc1)c1ccco1,n,n,n,n,n
CCN(CC)c1ccc(/C=N/NC(=O)c2c[nH]c3ccccc23)cc1,50,x,n,n,x
CCc1nnc(NC(=O)CSc2ccc(-c3nc4ccc(C)cc4[nH]3)cn2)s1,66,x,n,n,x
COc1ccc(OC)c(NC(=O)c2cnc3n(c2=O)CCS3)c1,50,n,n,n,n
COc1ccc(S(=O)(=O)N2C[C@H](O)COC[C@H]3O[C@@H](CC(=O)NCCCN4CCOCC4)CC[C@@H]32)cc1,x,n,x,x,x
O=C(N/N=C/c1ccccc1C(=O)O)c1cccc(S(=O)(=O)Nc2cc(Cl)ccc2Cl)c1,n,n,n,n,n
COc1ccc(Nc2nc(CC(C)=O)ns2)cc1,n,56.9,n,n,x
